Reference: PubChem BioAssay (EPA / NIEHS)
Inconclusive results are not listed. Active and inactive are the calls of the source. The calls were made as follows: active = hit-call score of the fitted dose curve at least 0.9, where 1 is the maximum; inconclusive = response in the unintended direction; inactive = score below 0.9.

Molecular target: Oxysterols receptor LXR-beta (Homo sapiens) (UniProt P55055)
Test: ATG_LXRb_TRANS: Attagene TRANS-FACTORIAL HepG2 Assay for human Liver X Receptor beta (LXRb) (AID 2282981)
Details: HepG2 Attagene TRANS GAL4-LXRb reporter, mRNA
Method in brief: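 Multiplexed reporter assay, HepG2, 24 h dosing. Fluorescence of labelled RT-PCR products after capillary electrophoresis gives transcript level; positive fitting direction relative to DMSO.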

Chain of Oxysterols receptor LXR-beta (Homo sapiens) (P55055 whole entry, looked up): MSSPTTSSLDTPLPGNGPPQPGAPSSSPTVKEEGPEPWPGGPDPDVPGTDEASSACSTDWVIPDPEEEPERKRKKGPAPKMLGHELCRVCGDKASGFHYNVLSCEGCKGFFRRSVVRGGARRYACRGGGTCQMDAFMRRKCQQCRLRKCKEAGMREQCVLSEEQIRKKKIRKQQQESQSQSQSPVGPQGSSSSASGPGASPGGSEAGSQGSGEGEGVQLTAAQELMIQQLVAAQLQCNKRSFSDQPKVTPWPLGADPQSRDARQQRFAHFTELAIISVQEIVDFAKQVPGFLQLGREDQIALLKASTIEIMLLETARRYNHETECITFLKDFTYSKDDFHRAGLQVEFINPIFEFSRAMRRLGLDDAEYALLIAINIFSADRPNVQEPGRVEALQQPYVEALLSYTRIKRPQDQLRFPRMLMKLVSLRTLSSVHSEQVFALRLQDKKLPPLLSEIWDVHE

Row | Structure (SMILES) | outcome
1 | CNC(=C[N+](=O)[O-])NCCSCc1csc(CN(C)C)n1 | inactive
2 | O=C1CCCCCCCCCCCCCC1 | inactive
3 | COC(=O)c1ccccc1 | inactive
4 | CC/C=C\CC/C=C/C(OCC)OCC | inactive
5 | C=CCOCC(CC)(CO)COCC=C | inactive
6 | CN1CCCC1 | inactive
7 | CCO[Si](CCCN)(OCC)OCC | inactive
8 | CCCCCCC1CCC(=O)O1 (stereo not drawn) | inactive
9 | CCC(=O)OCc1ccc(OC)cc1 | inactive
10 | CCC(C)=NO | inactive
11 | COc1cccc(OC)c1C(=O)O | inactive
12 | C=C1CC[C@H]2C[C@@H]1C2(C)C | inactive
13 | COC(=O)[C@]1(C)CCC[C@@]2(C)[C@H]1CC=C1C=C(C(C)C)CC[C@@H]12 | inactive
14 | Cc1cc2nc3c(=O)[nH]c(=O)nc-3n(C[C@H](O)[C@H](O)[C@H](O)CO)c2cc1C | inactive
15 | c1ccc(CNc2ncnc3nc[nH]c23)cc1 | inactive
16 | NC(=O)c1ccc(N)cc1 | inactive
17 | CC(C)=CCOC(=O)c1ccccc1 | inactive
18 | CC(C)(C)NC(=O)[C@@H]1CN(Cc2cccnc2)CCN1C[C@@H](O)C[C@@H](Cc1ccccc1)C(=O)N[C@H]1c2ccccc2C[C@H]1O | inactive
19 | CC(=O)CCc1ccccc1 | inactive
20 | CN(C)c1ccc(C(c2ccccc2)c2ccc(N(C)C)cc2)cc1 | inactive
21 | CCCCCC[C@@H](O)C/C=C\CCCCCCCC(=O)O | inactive

Molecular target: Hepatocyte nuclear factor 4-alpha (Homo sapiens) (UniProt P41235)
Sequence (P41235 whole entry, looked up): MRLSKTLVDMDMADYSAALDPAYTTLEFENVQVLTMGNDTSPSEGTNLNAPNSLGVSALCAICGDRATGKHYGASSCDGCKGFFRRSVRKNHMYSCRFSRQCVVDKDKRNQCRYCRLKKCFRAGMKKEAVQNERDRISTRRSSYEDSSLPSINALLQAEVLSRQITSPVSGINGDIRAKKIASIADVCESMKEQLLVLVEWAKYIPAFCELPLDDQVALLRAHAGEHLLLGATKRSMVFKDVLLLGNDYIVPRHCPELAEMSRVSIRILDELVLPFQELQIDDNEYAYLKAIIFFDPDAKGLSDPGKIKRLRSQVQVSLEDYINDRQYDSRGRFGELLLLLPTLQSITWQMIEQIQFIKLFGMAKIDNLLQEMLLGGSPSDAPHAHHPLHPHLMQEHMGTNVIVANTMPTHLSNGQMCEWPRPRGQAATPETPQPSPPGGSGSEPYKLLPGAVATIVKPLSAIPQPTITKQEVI
Test: ATG_HNF4a_TRANS: Attagene TRANS-FACTORIAL HepG2 Assay for human Hepatocyte Nuclear Factor 4 alpha (HNF4a) (AID 2282982)
Details: HepG2 HNF4a transactivation reporter, mRNA readout
Method in brief: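 Endpoint reflects transcriptional activation of a GAL4-UAS reporter by an HNF4a-GAL4 chimera in transfected HepG2 cells, 24 h post-dosing. Fluorescence from RT-PCR products separated by capillary electrophoresis; DMSO baseline.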

Row | Structure (SMILES) | outcome
22 | CNC(=C[N+](=O)[O-])NCCSCc1csc(CN(C)C)n1 | inactive
23 | CCCC(=O)OC/C=C(\C)CCC=C(C)C | inactive
24 | CCCCCCC(O)CCCCCCCCCCC(=O)OC (stereo not drawn) | inactive
25 | COC(=O)c1ccccc1 | inactive
26 | O=S(=O)(O)c1cccc2ccccc12 | inactive
27 | CC/C=C\CC/C=C/C(OCC)OCC | inactive
28 | CN1CCCC1 | inactive
29 | CCO[Si](CCCN)(OCC)OCC | inactive
30 | CCCCCCC1CCC(=O)O1 (stereo not drawn) | inactive
31 | O=[N+]([O-])c1ccccc1C(F)(F)F | inactive
32 | CCC(=O)OCc1ccc(OC)cc1 | inactive
33 | CCc1cc(C(N)=S)ccn1 | inactive
34 | CCC(C)=NO | inactive
35 | COc1cccc(OC)c1C(=O)O | inactive
36 | C=C1CC[C@H]2C[C@@H]1C2(C)C | inactive
37 | CCCCCC1CCCC(=O)O1 (stereo not drawn) | inactive
38 | Cc1cc2nc3c(=O)[nH]c(=O)nc-3n(C[C@H](O)[C@H](O)[C@H](O)CO)c2cc1C | inactive
39 | Cc1cc(-n2nc3ccc(Cl)cc3n2)c(O)c(C(C)(C)C)c1 | inactive
40 | O=C(OCc1ccccc1)c1ccccc1 | inactive
41 | CCCCCCC1CCCC(=O)O1 (stereo not drawn) | inactive
42 | c1ccc(CNc2ncnc3nc[nH]c23)cc1 | inactive
43 | NC(=O)c1ccc(N)cc1 | inactive
44 | CC(=O)Nc1c(I)c(NC(C)=O)c(I)c(C(=O)O)c1I | inactive
45 | CN(C)c1ccc(C(c2ccccc2)c2ccc(N(C)C)cc2)cc1 | inactive
46 | CCCCCC[C@@H](O)C/C=C\CCCCCCCC(=O)O | inactive
47 | CC[N+](CC)(CC(=O)Nc1c(C)cccc1C)Cc1ccccc1 (tested in a mixture with another compound) | inactive

Test system: not listed separately
Test: ATG_M_06_TRANS: Attagene TRANS-FACTORIAL HepG2 Assay for M06 Transcription Factor (Internal Marker) (AID 2282983)
Details: HepG2 Attagene TRANS M06 internal marker reporter
Method in brief: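 mRNA levels of a reporter transcript, quantified as FAM fluorescence on capillary electrophoresis, served as readout. HepG2 cells expressing exogenous GAL4-chimera reporter constructs were exposed for 24 h. Gain of signal over DMSO was evaluated.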

Row | Structure (SMILES) | outcome
48 | O=C1CCCCCCCCCCCCCC1 | inactive
49 | CCCC(=O)OC/C=C(\C)CCC=C(C)C | inactive
50 | CCCCCCC(O)CCCCCCCCCCC(=O)OC (stereo not drawn) | inactive
51 | COC(=O)c1ccccc1 | inactive
52 | O=C(O)/C=C/C(=O)O | inactive
53 | O=S(=O)(O)c1cccc2ccccc12 | inactive
54 | CC/C=C\CC/C=C/C(OCC)OCC | inactive
55 | C=CCOCC(CC)(CO)COCC=C | inactive
56 | CN1CCCC1 | inactive
57 | CCO[Si](CCCN)(OCC)OCC | inactive
58 | CCc1cc(C(N)=S)ccn1 | inactive
59 | CCC(C)=NO | inactive
60 | COc1cccc(OC)c1C(=O)O | inactive
61 | C=C1CC[C@H]2C[C@@H]1C2(C)C | inactive
62 | COC(=O)[C@]1(C)CCC[C@@]2(C)[C@H]1CC=C1C=C(C(C)C)CC[C@@H]12 | inactive
63 | Cc1cc2nc3c(=O)[nH]c(=O)nc-3n(C[C@H](O)[C@H](O)[C@H](O)CO)c2cc1C | inactive
64 | Cc1cc(-n2nc3ccc(Cl)cc3n2)c(O)c(C(C)(C)C)c1 | inactive
65 | O=C(OCc1ccccc1)c1ccccc1 | inactive
66 | CCCCCCC1CCCC(=O)O1 (stereo not drawn) | inactive
67 | c1ccc(CNc2ncnc3nc[nH]c23)cc1 | inactive
68 | NC(=O)c1ccc(N)cc1 | inactive
69 | CC(=O)Nc1c(I)c(NC(C)=O)c(I)c(C(=O)O)c1I | inactive
70 | CC(C)=CCOC(=O)c1ccccc1 | inactive
71 | Oc1cccc2ccccc12 | inactive
72 | Oc1ccc(Oc2ccccc2)cc1 | inactive
73 | CNC[C@H](O)[C@@H](O)[C@H](O)[C@H](O)CO | inactive
74 | c1ccc2c(c1)Oc1ccccc1S2 | inactive
75 | CCCCCC[C@@H](O)C/C=C\CCCCCCCC(=O)O | inactive
76 | CC[N+](CC)(CC(=O)Nc1c(C)cccc1C)Cc1ccccc1 (tested in a mixture with another compound) | inactive

Test system: not listed separately
Test: ATG_M_32_TRANS: Attagene TRANS-FACTORIAL HepG2 Assay for M32 Transcription Factor (Internal Marker) (AID 2282984);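 also: transcript level of a background control reporter unit measured by RT-PCR and capillary electrophoresis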
Details: HepG2 Attagene TRANS M32 internal marker reporter
Method in brief: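 Internal-marker readout from a multiplexed transcription reporter panel. HepG2 cells were transfected with GAL4-UAS reporter units, treated 24 hours, and reporter transcript levels determined by fluorescence after RT-PCR and capillary separation.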

Row | Structure (SMILES) | outcome
77 | CNC(=C[N+](=O)[O-])NCCSCc1csc(CN(C)C)n1 | inactive
78 | O=C1CCCCCCCCCCCCCC1 | inactive
79 | CCCC(=O)OC/C=C(\C)CCC=C(C)C | inactive
80 | CCCCCCC(O)CCCCCCCCCCC(=O)OC (stereo not drawn) | inactive
81 | COC(=O)c1ccccc1 | inactive
82 | O=C(O)/C=C/C(=O)O | inactive
83 | C/C=C(\C)C(=O)OCC/C=C\CC | inactive
84 | CC/C=C\CC/C=C/C(OCC)OCC | inactive
85 | CN1CCCC1 | inactive
86 | CCCCCCC1CCC(=O)O1 (stereo not drawn) | inactive
87 | CCC(=O)OCc1ccc(OC)cc1 | inactive
88 | CCC(C)=NO | inactive
89 | COc1cccc(OC)c1C(=O)O | inactive
90 | CCCCCC1CCCC(=O)O1 (stereo not drawn) | inactive
91 | COC(=O)[C@]1(C)CCC[C@@]2(C)[C@H]1CC=C1C=C(C(C)C)CC[C@@H]12 | inactive
92 | O=C(OCc1ccccc1)c1ccccc1 | inactive
93 | CCCCCCC1CCCC(=O)O1 (stereo not drawn) | inactive
94 | CC(C)=CCOC(=O)c1ccccc1 | inactive
95 | CNC[C@H](O)[C@@H](O)[C@H](O)[C@H](O)CO | inactive
96 | CN(C)c1ccc(C(c2ccccc2)c2ccc(N(C)C)cc2)cc1 | inactive
97 | c1ccc2c(c1)Oc1ccccc1S2 | inactive
98 | CCCCCC[C@@H](O)C/C=C\CCCCCCCC(=O)O | inactive
